Data taken from PubChem BioAssay (NCI).
Where “and” joins values, the source holds several entries; their conditions need not be identical. Identical values can stand only once. The panel holds about 79,000 compounds, 15% with a hit somewhere; the sample as a whole holds those more often. Calls of active or inactive are those of the source. Cut-off read from the data, not from the text of the source: active = growth inhibition above about 70%; inactive = the rest.

Experiment: NCI Yeast Anticancer Drug Screen. Data for the sgs1 mgt1 strain (AID 161);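 note: 0% = growth of cultures given vehicle only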
Conditions: S. cerevisiae sgs1 mgt1 strain, at 50.0 µM, active compounds read high
In short: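 Test agents were incubated with a DNA-repair-mutant yeast strain. Growth was then read and compared against vehicle-treated controls.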

Structure (SMILES) | growth inhibition
CNC(=O)Oc1cc(OC)ccc1C(=O)c1ccccc1 | 32.6% (inactive)
O=P(Oc1ccccc1)(Oc1ccccc1)C(O)C(Cl)(Cl)Cl (stereo not given) | -0.3% (inactive)
Cc1cc(N(CCCl)CCCl)ccc1C=Nc1ccc(F)cc1[N+](=O)[O-] | 2.65% (inactive)
CSP(=S)(SC)SC | 13.4% (inactive)
O=C(Nc1ccccc1Cl)OCC(Cl)(Cl)Cl | 16.1% (inactive)
O=C(Cc1ccccc1)Oc1ccc2c(-c3ccccc3)c(C(=O)Nc3ccc(Cl)cc3)c(=O)oc2c1 | 2.2% (inactive)
Cc1cccc(OCC2=NCCN2)c1C | -8.45% (inactive)
COCC1OC(OC2C3=C(C(C)C)CCC3(C)/C=C3\C(CCC3(O)COC)C(C)C2O)C(O)C2OC3OC12OC3(C)C1CO1 (stereo not given) | 21% (inactive)
COc1ccc2c(c1OC)CC(N)C2O (stereo not given) | 7.8% (inactive)
O=C(Cl)C1CCC1 | 10.1% (inactive)
Cc1cc(C)cc(C(O)(C(=O)O)c2ccccc2)c1 (stereo not given) | -5.45% (inactive)
COC1=CC(=Nc2ccc(N(CCCl)CCCl)cc2)C=CC1=O | 14.3% (inactive)
O=c1[nH]c(=S)[nH]c(O)c1/C=C1\C=CC=N1 | -3.45% (inactive)
CCCNC(Cc1ccccc1)c1ccccc1 (stereo not given) | 3.4% (inactive)
O=C([O-])CN(CCN(CC(=O)[O-])CC(=O)O)CC(=O)O.[Fe+5].[Na+] | 0.35% (inactive)
CC1COC(Nc2cccc3c2CCCC3)=N1 (stereo not given) | -10.6% (inactive)
CCCCC[N+]1=Cc2cc(O)c(O)cc2CC1 | 1.75% (inactive)
Cc1cccc2c(=O)c([Se]c3coc4c(C)cccc4c3=O)coc12 | -48.2% (inactive)
CCC(C)C(CC)C(=O)NC(N)=O (stereo not given) | -11.4% (inactive)
C[N+](C)(C)Cc1ccc2ccccc2c1Br | 10.2% (inactive)

Structure (SMILES) | growth inhibition
CCCCCCC(=O)O[C@H]1CC[C@H]2[C@@H]3CCC4C/C(=N/NC(=O)c5cccc6c(=O)c7ccccc7[nH]c56)C=C(C)[C@]4(C)[C@H]3CC[C@]12C (stereo not given in full) | 16.6% (inactive)
CCC1(CC)COP(=S)(S)OC1 | -16.9% (inactive)
CCOP(O)(=S)OCC | 11.6% (inactive) and 7.65% (inactive) and -4.2% (inactive)
CC(N)C(O)c1ccc(O)cc1 (stereo not given) | -21.1% (inactive)
CC(=O)N1CCCN(C)/C1=N/[N+](=O)[O-] | -6.7% (inactive)
CC(C)(NC1=NCCO1)c1ccccc1 | -7.65% (inactive)
ClCc1cccc2ccccc12 | -26.1% (inactive)
Cc1cccc(C)c1N | -9.65% (inactive)
CCNC(=O)C(C)Br (stereo not given) | 23.5% (inactive)
COC1OC2COC(c3ccccc3)OC2C2N=C(N)N([N+](=O)[O-])C12OS(C)(=O)=O (stereo not given) | -12.2% (inactive)
Oc1c(Cl)cc(Cl)cc1C1N(Cc2ccc(N(CCCl)CCCl)cc2)CCCN1Cc1ccc(N(CCCl)CCCl)cc1 | 23.4% (inactive)
CN(CCOC(=O)c1ccc(Br)cc1)[N+](=O)[O-] | -6.25% (inactive)
O=[Te]=O | 17.4% (inactive)
CC(C)CC1N=C(NN=C2CCCCC2)SP1(=O)NNc1ncccn1 (stereo not given) | 12.5% (inactive)
Cc1[nH]c2cc([N+](=O)[O-])ccc2c1[N+](=O)[O-] | 26% (inactive) and 38.3% (inactive)
CCCCNCCc1cccnc1 | 20.8% (inactive)
C/C=C(\CC)C1(CCC)C(=O)NC(=O)NC1=O | 5.25% (inactive) and 22.8% (inactive)
CN1CCC2=C(c3ccccc3)c3ccccc3C2C1 (stereo not given) | 13.4% (inactive)
O=c1oc2cc(O)ccc2c(O)c1C(c1ccccn1)c1c(O)c2ccc(O)cc2oc1=O | -13.7% (inactive)
NC(CCl)=NC1CN2CCC1CC2 (stereo not given) | -13.2% (inactive)

Experiment: NCI Yeast Anticancer Drug Screen. Data for the cln2 rad14 strain (AID 165);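 note: 0% = growth equal to vehicle treated cultures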
Conditions: S. cerevisiae cln2 rad14 strain, at 50.0 µM, active compounds read high
In short: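 Test compounds were added to cln2 rad14 yeast cultures; inhibition of growth was then determined by comparison with vehicle treatment.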

Structure (SMILES) | growth inhibition
CNC(=O)Oc1cc(OC)ccc1C(=O)c1ccccc1 | -21.6% (inactive)
O=P(Oc1ccccc1)(Oc1ccccc1)C(O)C(Cl)(Cl)Cl (stereo not given) | 6.5% (inactive)
Cc1cc(N(CCCl)CCCl)ccc1C=Nc1ccc(F)cc1[N+](=O)[O-] | 1.65% (inactive)
CSP(=S)(SC)SC | 22.1% (inactive)
O=C(Nc1ccccc1Cl)OCC(Cl)(Cl)Cl | -19.9% (inactive)
O=C(Cc1ccccc1)Oc1ccc2c(-c3ccccc3)c(C(=O)Nc3ccc(Cl)cc3)c(=O)oc2c1 | 2.6% (inactive)
Cc1cccc(OCC2=NCCN2)c1C | -57.1% (inactive)
COCC1OC(OC2C3=C(C(C)C)CCC3(C)/C=C3\C(CCC3(O)COC)C(C)C2O)C(O)C2OC3OC12OC3(C)C1CO1 (stereo not given) | 35.2% (inactive)
COc1ccc2c(c1OC)CC(N)C2O (stereo not given) | 4.3% (inactive)
O=C(Cl)C1CCC1 | -4.65% (inactive)
Cc1cc(C)cc(C(O)(C(=O)O)c2ccccc2)c1 (stereo not given) | 5.55% (inactive)
COC1=CC(=Nc2ccc(N(CCCl)CCCl)cc2)C=CC1=O | 11.4% (inactive)
O=c1[nH]c(=S)[nH]c(O)c1/C=C1\C=CC=N1 | 1.85% (inactive)
CCCNC(Cc1ccccc1)c1ccccc1 (stereo not given) | -10.1% (inactive)
O=C([O-])CN(CCN(CC(=O)[O-])CC(=O)O)CC(=O)O.[Fe+5].[Na+] | -35.8% (inactive)
CC1COC(Nc2cccc3c2CCCC3)=N1 (stereo not given) | -34% (inactive)
CCCCC[N+]1=Cc2cc(O)c(O)cc2CC1 | -24.9% (inactive)
Cc1cccc2c(=O)c([Se]c3coc4c(C)cccc4c3=O)coc12 | -5.8% (inactive)
CCC(C)C(CC)C(=O)NC(N)=O (stereo not given) | -1.35% (inactive)
C[N+](C)(C)Cc1ccc2ccccc2c1Br | 10.3% (inactive)

Structure (SMILES) | growth inhibition
CCCCCCC(=O)O[C@H]1CC[C@H]2[C@@H]3CCC4C/C(=N/NC(=O)c5cccc6c(=O)c7ccccc7[nH]c56)C=C(C)[C@]4(C)[C@H]3CC[C@]12C (stereo not given in full) | 24.7% (inactive)
CCC1(CC)COP(=S)(S)OC1 | 10.1% (inactive)
CCOP(O)(=S)OCC | -2.05% (inactive) and 20.1% (inactive) and 6.7% (inactive)
CC(N)C(O)c1ccc(O)cc1 (stereo not given) | -4.95% (inactive)
CC(=O)N1CCCN(C)/C1=N/[N+](=O)[O-] | -10.9% (inactive)
CC(C)(NC1=NCCO1)c1ccccc1 | 5.5% (inactive)
ClCc1cccc2ccccc12 | -6.05% (inactive)
Cc1cccc(C)c1N | -36.5% (inactive)
CCNC(=O)C(C)Br (stereo not given) | -3.55% (inactive)
COC1OC2COC(c3ccccc3)OC2C2N=C(N)N([N+](=O)[O-])C12OS(C)(=O)=O (stereo not given) | -21.1% (inactive)
Oc1c(Cl)cc(Cl)cc1C1N(Cc2ccc(N(CCCl)CCCl)cc2)CCCN1Cc1ccc(N(CCCl)CCCl)cc1 | -3.25% (inactive)
CN(CCOC(=O)c1ccc(Br)cc1)[N+](=O)[O-] | 5.8% (inactive)
O=[Te]=O | 5% (inactive)
CC(C)CC1N=C(NN=C2CCCCC2)SP1(=O)NNc1ncccn1 (stereo not given) | 2.35% (inactive)
Cc1[nH]c2cc([N+](=O)[O-])ccc2c1[N+](=O)[O-] | 24.9% (inactive) and 9.1% (inactive)
CCCCNCCc1cccnc1 | 23.7% (inactive)
C/C=C(\CC)C1(CCC)C(=O)NC(=O)NC1=O | 17.4% (inactive) and -7% (inactive)
CN1CCC2=C(c3ccccc3)c3ccccc3C2C1 (stereo not given) | -9.85% (inactive)
O=c1oc2cc(O)ccc2c(O)c1C(c1ccccn1)c1c(O)c2ccc(O)cc2oc1=O | -1.85% (inactive)
NC(CCl)=NC1CN2CCC1CC2 (stereo not given) | 5.9% (inactive)
